Measured values: PubChem BioAssay (NCI)
The panel holds about 83,000 compounds, 20% with a hit somewhere; the sample as a whole holds those more often.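 Cell lines were cultured in 96-well plates, exposed to a single compound concentration, and assessed for percent growth 48 hours later.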 A number with no mark means an inactive call. Active and inactive are the calls of the source. The calls were made as follows: active = growth percent below 10; inactive = the rest.

Assays:
Experiment in all cases: NCI-60 one-dose screen, 48 h (100 = growth as untreated, 0 = no growth, -100 = all killed)
[1] = test system: SK-MEL-2 melanoma; settings: 10 µM unless noted
[2] = test system: EKVX NSCLC; settings: 10 µM
[3] = test system: SN12C renal; settings: 10 µM unless noted
[4] = test system: UO-31 renal; settings: 10 µM unless noted
[5] = test system: TK-10 renal; settings: 10 µM unless noted
[6] = test system: ACHN renal; settings: 10 µM unless noted
[7] = test system: CAKI-1 renal; settings: 10 µM unless noted
[8] = test system: A498 renal; settings: 10 µM unless noted
[9] = test system: CCRF-CEM leukemia; settings: 10 µM
[10] = test system: MOLT-4 leukemia; settings: 10 µM unless noted

| Compound | growth [1] | growth [2] | growth [3] | growth [4] | growth [5] | growth [6] | growth [7] | growth [8] | growth [9] | growth [10] |
| --- | --- | --- | --- | --- | --- | --- | --- | --- | --- | --- |
| O=C1c2cc([N+](=O)[O-])ccc2-c2cc(Cl)c(NC(=O)C(F)(F)F)cc21 | 97.1% | 73.3% | 112% | 93.2% | 129% | 99.5% | 97.2% | 101% | 96.6% | 94% |
| COc1cc(NC(C)CCCN)c2nccc(C)c2c1OC (stereo not given) | 95.2% | 99.4% | 82% | 89.5% | 114% | 100% | 99.9% | 83.7% | 64.8% | 73.1% |
| CCOc1ccc2nc3ccc(Cl)cc3nc2c1 | 97.5% | 75% | 100% | 74.9% | 95.1% | 94.6% | 124% | 83.3% | -0.816% (active) | 50.8% |
| CCc1ccc(C(=Nc2ccc(N(C)C(=O)CN3CCN(C)CC3)cc2)c2c(O)[nH]c3ccc(C(=O)OC)cc23)cc1 | -55.4% (active) | -17.4% (active) | -57.4% (active) | -94.9% (active) | -64.7% (active) | -69.1% (active) | -82.9% (active) | -82.2% (active) | -15.5% (active) | -37.6% (active) |
| COc1cc(N2C(=O)C=CC2=O)ccc1N1C(=O)C=CC1=O | 113% | 94.2% | 105% | 87.1% | 86.4% | 96.6% | 93.7% | 74.9% | 18.9% | 100% |
| COc1ccccc1C(=O)Nc1cccc(-c2cc(=O)c3c(OC)c(OC)c(OC)cc3o2)c1 | 31.1% | 61.7% | 41% | 15.3% | 53.4% | 43% | 65.1% | 44.9% | 16% | 28.8% |
| CCOC(=O)NC1=NCC(C)(C)S1 | 102% | 98.2% | 93.8% | 86.9% | 98.4% | 107% | 99.7% | 68.4% | 98.4% | 83.8% |
| COCC(=O)NNc1[nH]c(-c2ccc(OC)cc2)cc1C#N | 108% | 112% | 112% | 95.4% | 92.7% | 110% | 105% | 116% | 55.9% | 81.8% |
| COc1cc(/C=C/C(=O)c2ccc(F)cc2)ccc1OCCCCOc1cc2c(cc1OC)C(=O)N1CCCC1C=N2 (stereo not given) | -24.6% (active) | 8.29% (active) | -48.1% (active) | -63% (active) | -16.9% (active) | -85.9% (active) | -14.2% (active) | 7.77% (active) | -30.3% (active) | -19.4% (active) |
| Nc1nc2c(c3cnccc13)C(c1ccc(Cl)c(Cl)c1)Cc1cnccc1-2 (stereo not given) | -36.3% (active) | 5.75% (active) | 2.42% (active) | -39.9% (active) | -40% (active) | -67.1% (active) | 4.1% (active) | -45.6% (active) | 3.33% (active) | 2.48% (active) |
| COC(=O)c1ccc2[nH]c(O)c(C(=Nc3ccc(N(C)C(=O)CN4CCN(C)CC4)cc3)c3ccc(C)cc3)c2c1 | -31.6% (active) | 23% | 9.81% (active) | -81.2% (active) | -82.7% (active) | -61.1% (active) | -41.6% (active) | -73.8% (active) | 1.57% (active) | -24.6% (active) |
| CC(=O)Nc1nc(C)c(C(=O)N/N=C/c2cccs2)s1 | 19.3% | 107% | 92.6% | 79.8% | 144% | 95.9% | 111% | 92.4% | 84.6% | 84.1% |
| O=C(CN1C(=O)NC(c2ccccc2)(c2ccccc2)C1=O)c1ccc(N2CCCC2)cc1 | 91.1% | 82.4% | 103% | 66.6% | 98.4% | 89.9% | 70.5% | 61.9% | 98.9% | 70.5% |
| COc1ccc(OC)c(Cn2cc3c(c2)-c2oncc2CC3)c1 | 45% | 42% | 45.9% | 41.9% | 68.9% | 55.8% | 12.5% | 24.2% | 16% | 28.7% |
